Shown are actives, neighbours in structure and some others; about 19% of the full set was active somewhere.
MCF10A rerep = A quantitative high throughput screen for small molecules that induce DNA re-replication in MCF 10a normal breast cells | Potency, µM (series often up to 46.1 µM), actives largely listed as activators | AID 624296, 2012 | MCF 10A DNA re-replication, Hoechst nuclear intensity, 48 h | 350,000 compounds, 2.9% hits; also: nearly all actives have a fitted effect of over 50% in size
SW480 rerep = A quantitative high throughput screen for small molecules that induce DNA re-replication in SW480 colon adenocarcinoma cells; SW480 DNA re-replication, Hoechst DNA content imaging, 48 h; Potency, µM (doses to about 46.1 µM), actives largely listed as activators; 340,000 compounds, 1.8% hits; also: nearly all actives have a fitted effect of over 55% in size
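Cells (250 per well) received 23 nL compound or DMSO by pin tool and were kept 48 hr at 37 C, 5% CO2. Nuclei were then stained with Hoechst for 40 min and scanned for DNA content.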
DT40 TDP1 CPT = qHTS for Inhibitors of human tyrosyl-DNA phosphodiesterase 1 (TDP1): qHTS in cells in presence of CPT. Potency, µM (series often up to 46.2 µM), actives largely listed as inhibitors. chicken DT40 Tdp1-/-;hTDP1 cells + 20 nM CPT, ATP luminescence, 48 h. 420,000 compounds, 12% hits. AID 686979, 2013; also: nearly all actives have a fitted effect of over 55% in size
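Cell growth measured by CellTiter-Glo luminescence after a minimum 48 h, 37 C compound exposure with 20 nM CPT in Tdp1-knockout DT40 cells stably expressing hTDP1, seeded 400/well; qHTS titration format.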
IL1B secr inh = qHTS for Inhibitors of Inflammasome Signaling: IL-1-beta AlphaLISA Primary Screen. THP-1 LPS/ATP IL-1B secretion, AlphaLISA, 16 h; active compounds read low. activity change, % at 57.5 µM. 360,000 compounds, 4.7% hits; in the data active = activity change below about -50%; inconclusive = mostly about -30% to -49%
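Secreted IL-1B measured by AlphaLISA bead assay after 16 h compound exposure of THP-1 cells; compounds (final up to 57.5 uM) added 1 h before LPS (250 ng/mL) and ATP (1.25 mM) stimulation; lower signal means less secretion.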
BCR signal inh = qHTS Assay to Find Inhibitors of Chronic Active B-Cell Receptor Signaling; ABC-DLBCL IkBa-CBG/CBR reporter, luminescence ratio, 4 h; Potency, µM (top dose mostly 46.1 µM), most hits filed as inhibitors; 340,000 compounds, 0.05% hits; AID 493014, 2011; active = well fitted inhibition curve with a large enough effect in the signal ratio, with a control signal flat, not every such curve was filed as active; inconclusive = small, poorly fitted or top-dose-only effect, or effect the other way, or a change in a side signal; the % refers to the signal ratio
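Concentration-response series (up to 46 uM) were applied to TMD8 dual-reporter cells for 4 h at 37C with doxycycline. Green/red ratio, after filter-overlap correction, defined %Activity; red signal alone was normalised to basal cells and zero luminescence.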
DT40 TDP1 no CPT = qHTS for Inhibitors of human tyrosyl-DNA phosphodiesterase 1 (TDP1): qHTS in cells in absence of CPT; DT40 Tdp1-/- hTDP1 cells, no CPT, ATP luminescence, 48 h; Potency, µM (titrated, usually from 46.2 µM), actives largely listed as inhibitors; 420,000 compounds, 15% hits; AID 686978, 2013; also: nearly all actives have a fitted effect of over 55% in size
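Chicken DT40 Tdp1-/- cells complemented with human TDP1, screened without camptothecin (DMSO vehicle only), 400 cells/well. Compounds pin-transferred, cells incubated at 37 °C for at least 48 hr. Growth read as ATP-dependent luminescence (CellTiter-Glo, 30 min at RT).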
Hits are given with their value. Unless noted, calls follow the shape of the dose curve; as a rule, active = well fitted curve in the direction sought with a large enough effect; inconclusive = small, poorly fitted or top-dose-only effect, or another doubt; inactive = no such curve, though single readings can be large; an effect the other way counts as inactive or inconclusive.

Cc1cc(Br)ccc1NC(=O)CN1CCN(c2ccccn2)CC1 was read as MCF10A rerep inactive, SW480 rerep inactive, DT40 TDP1 CPT inactive, IL1B secr inh inactive, BCR signal inh inactive and DT40 TDP1 no CPT inactive.
Cc1ccc(Cl)cc1NC(=O)c1ccc(-c2nc(CSc3ccccc3)c(C)o2)cc1 was read as DT40 TDP1 CPT 9.2µM and DT40 TDP1 no CPT 6.5µM.
Cn1c(-c2ccccc2)c(C(=O)CCl)c2ccccc21 was read as MCF10A rerep inconclusive, SW480 rerep inconclusive, DT40 TDP1 CPT 2.6µM, IL1B secr inh -118, BCR signal inh inconclusive and DT40 TDP1 no CPT 3.3µM.
`CCN(CC)C(=O)C1=C(C)N(Cc2ccc(C(C)(C)C)cc2)C(=O)C(CC(=O)NC2CCCCC2)C1` (stereo not drawn) gave DT40 TDP1 CPT 15µM, IL1B secr inh inactive and DT40 TDP1 no CPT 12µM.
Screening COC(=O)c1c(NC(=O)CN2C(=O)C(=O)N(CC(C)C)C2=O)sc2c1CCCCC2 returned MCF10A rerep inactive, SW480 rerep inactive, DT40 TDP1 CPT inactive, IL1B secr inh inactive, BCR signal inh inactive and DT40 TDP1 no CPT inactive.
`CCOc1cc(N2CCOCC2)c(OCC)cc1NC(=O)c1cnccn1` gave MCF10A rerep inactive, SW480 rerep inactive, DT40 TDP1 CPT 21µM, IL1B secr inh inactive, BCR signal inh inconclusive and DT40 TDP1 no CPT 23µM.
`Cn1c(=O)n(C)c2cc(N3CCOCC3)c(NC(=O)c3ccccc3Br)cc21` gave DT40 TDP1 CPT inconclusive and DT40 TDP1 no CPT inactive.
`Cc1cnc(NC(=O)Cc2c[nH]c3ccccc23)s1` gave MCF10A rerep inconclusive, SW480 rerep inactive, DT40 TDP1 CPT inactive, IL1B secr inh inactive, BCR signal inh inconclusive and DT40 TDP1 no CPT inactive.
`CN(c1ccccc1)S(=O)(=O)c1cccc(C(=O)NNC(=O)c2ccccc2)c1` gave MCF10A rerep inactive, SW480 rerep inactive, DT40 TDP1 CPT 16µM, IL1B secr inh inactive, BCR signal inh inactive and DT40 TDP1 no CPT 16µM.
`CCn1c(=O)c([N+](=O)[O-])c(N2CCSCC2)c2ccccc21` gave MCF10A rerep inconclusive, SW480 rerep inactive, DT40 TDP1 CPT inconclusive, IL1B secr inh inactive, BCR signal inh inactive and DT40 TDP1 no CPT 23µM.
For Cc1ccccc1-n1cnc2c(sc3nc(N4CCOCC4)c4c(c32)CCCC4)c1=O the results were MCF10A rerep inconclusive, SW480 rerep inactive, DT40 TDP1 CPT 18µM, IL1B secr inh inactive, BCR signal inh inactive and DT40 TDP1 no CPT 15µM.
For CCOc1cc(N2CCOCC2)c(OCC)cc1NC(=O)CN1CCCC1 the results were MCF10A rerep inactive, SW480 rerep inactive, DT40 TDP1 CPT inactive, IL1B secr inh inactive, BCR signal inh inactive and DT40 TDP1 no CPT inactive.
`COc1ccccc1CNC(=O)c1ccccc1C(=O)NC(CC(C)C)C(=O)NCc1ccccc1OC` (stereo not drawn) gave MCF10A rerep inactive, SW480 rerep inactive, DT40 TDP1 CPT inconclusive, IL1B secr inh inconclusive, BCR signal inh inactive and DT40 TDP1 no CPT inconclusive.
For Cc1cc(C(=O)N2CCC2(C)C(=O)NCCC#N)nn1C (stereo not drawn) the results were DT40 TDP1 CPT inactive, IL1B secr inh inactive and DT40 TDP1 no CPT inactive.
For Cc1cc(N2CCN(C)CC2)nc2ccc(NC(=O)c3ccc(Br)o3)cc12 the results were MCF10A rerep inactive, SW480 rerep inactive, DT40 TDP1 CPT inconclusive, IL1B secr inh inactive, BCR signal inh inactive and DT40 TDP1 no CPT 18µM.
For CCCCOc1ccc(Cc2c(O)nc(SC)[nH]c2=O)cc1 the results were MCF10A rerep inactive, SW480 rerep inactive, DT40 TDP1 CPT inactive, IL1B secr inh inactive, BCR signal inh inactive and DT40 TDP1 no CPT inactive.
`CN(C)C(=O)c1ccc(-c2ccc3ncnc(N(C)Cc4ccco4)c3c2)cc1` gave DT40 TDP1 CPT 5.8µM and DT40 TDP1 no CPT inconclusive.
`O=C(C=C=Nc1ccccc1)C(=O)N=C=Cc1ccccc1` gave MCF10A rerep 4.6µM, SW480 rerep inconclusive, DT40 TDP1 CPT 1.8µM, IL1B secr inh -101, BCR signal inh inconclusive and DT40 TDP1 no CPT 4.6µM.
For COc1ccc(CCNC(=O)Nc2ccc3c(c2)c(=O)n(C)n3Cc2ccc(F)cc2)cc1OC the results were DT40 TDP1 CPT inconclusive, IL1B secr inh inactive and DT40 TDP1 no CPT inconclusive.
Screening COc1cc(NC(=O)C2CCCN(S(=O)(=O)c3ccc4c(c3)oc(=O)n4C)C2)cc(OC)c1 (stereo not drawn) returned MCF10A rerep inactive, SW480 rerep inactive, DT40 TDP1 CPT inconclusive, IL1B secr inh inactive, BCR signal inh inactive and DT40 TDP1 no CPT inconclusive.
For O=C(Nc1ccc(Br)cc1)c1ccc(F)c(S(=O)(=O)NCc2cccs2)c1 the results were MCF10A rerep inconclusive, SW480 rerep inactive, DT40 TDP1 CPT 15µM, IL1B secr inh -55, BCR signal inh inconclusive and DT40 TDP1 no CPT 21µM.
COc1ccc(CN2CCCC(C(=O)Nc3cccc(-n4cnnn4)c3)C2)c(C)c1C (stereo not drawn) was read as MCF10A rerep inactive, SW480 rerep inactive, DT40 TDP1 CPT inconclusive, IL1B secr inh inactive, BCR signal inh inactive and DT40 TDP1 no CPT inconclusive.
CCCC(CCC(=O)Nc1ccn(-c2ccccc2)n1)C(=O)O (stereo not drawn) was read as MCF10A rerep inactive, SW480 rerep inconclusive, DT40 TDP1 CPT inactive, IL1B secr inh inactive, BCR signal inh inactive and DT40 TDP1 no CPT inconclusive.
CCN(CC)C(=O)[C@H]1C[C@H](CC(=O)NCCN2CCOCC2)C(=O)N2CCc3c([nH]c4cc(-c5ccco5)ccc34)[C@]12C was read as MCF10A rerep inactive, SW480 rerep inactive, DT40 TDP1 CPT 20.6µM, IL1B secr inh inactive, BCR signal inh inactive and DT40 TDP1 no CPT inconclusive.
C=CCC(=O)N(CC)CC1CCCN(CCc2cccc(F)c2)C1 (stereo not drawn) was read as MCF10A rerep inactive, SW480 rerep inactive, DT40 TDP1 CPT inactive, IL1B secr inh inactive, BCR signal inh inactive and DT40 TDP1 no CPT inactive.
CCOc1ccc(C(=O)Nc2ccc3nc(N4CCN(CC)CC4)cc(C)c3c2)cc1 was read as MCF10A rerep inactive, SW480 rerep inactive, DT40 TDP1 CPT inconclusive, IL1B secr inh inconclusive, BCR signal inh inactive and DT40 TDP1 no CPT 25.9µM.
For NNC(=O)Cc1cccc2ccc(Cl)cc12 the results were DT40 TDP1 CPT inactive, IL1B secr inh inactive and DT40 TDP1 no CPT inactive.
`COc1ccccc1C(=O)NC(=S)Nc1ccc(NC(=O)c2ccco2)cc1` gave MCF10A rerep inactive, SW480 rerep inactive, DT40 TDP1 CPT inactive, IL1B secr inh inactive, BCR signal inh inconclusive and DT40 TDP1 no CPT inconclusive.
For COc1cc(C(=O)NCc2ccc3c(c2)CCN3C(=O)c2ccncc2)cc(OC)c1OC the results were DT40 TDP1 CPT inconclusive, BCR signal inh inactive and DT40 TDP1 no CPT inconclusive.
`C/C(N)=C(/C#N)C(=O)CSc1nc2scc(-c3ccccc3)c2c(=O)n1C` gave MCF10A rerep inactive, SW480 rerep inactive, DT40 TDP1 CPT inconclusive, IL1B secr inh inactive, BCR signal inh inactive and DT40 TDP1 no CPT inconclusive.
